# Measurements published in PubChem BioAssay AID1159580 (chemical genetic matrix, 2015).
# Several values for one entry are separate records, joined by “and”; a condition that tells them apart may be missing. Equal values may be shown once. About 2,000 (36%) of roughly 5,500 compounds were called active. Another 18% or so got no clear call; they are omitted. Rule as the data show it: active = normalized growth mostly below about 0.91 (no sharp cut-off); inconclusive = no clear call, values can overlap the other calls; inactive = mostly above about 0.92. The list shows a part of the results. Some compounds were tested as several samples or in several runs, with calls that do not always agree.
# Assay: chemical genetic growth profiling, strain panel (AID 1159580);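 also: tested at 20 µM; growth read once vehicle control cultures reached saturation at 30 °C; 1 = growth at the plate median or of vehicle wells; lower values mean less growth of the strain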
# Conditions: growth OD
smiles,measurement,setting,value
CN1CCN(CCCN2c3ccccc3Sc3ccc(C(F)(F)F)cc32)CC1,normalized growth,"S. cerevisiae deletion strains, locus YJR075W, strain HOC1, stronger effect = lower value",0.0765 (active) and 0.787 (active)
same,normalized growth,"S. cerevisiae deletion strains, locus YKL009W, strain mrt4, stronger effect = lower value",0.875 (active)
same,normalized growth,"S. cerevisiae deletion strains, locus YKL068W, stronger effect = lower value",0.984 (inactive)
same,normalized growth,"S. cerevisiae deletion strains, locus YKL085W, strain MDH1 (second series), stronger effect = lower value",0.957 (inactive)
same,normalized growth,"S. cerevisiae deletion strains, locus YKL085W, strain MDH1, stronger effect = lower value",0.957 (inactive)
same,normalized growth,"S. cerevisiae deletion strains, locus YKL160W, strain elf1, stronger effect = lower value",0.0849 (active)
same,normalized growth,"S. cerevisiae deletion strains, locus YKL190W, strain CNB1, stronger effect = lower value",0.0505 (active)
same,normalized growth,"S. cerevisiae deletion strains, locus YKR001C, strain vps1, stronger effect = lower value",0.0668 (active)
same,normalized growth,"S. cerevisiae deletion strains, locus YKR026C, strain gcn3, stronger effect = lower value",0.0825 (active)
same,normalized growth,"S. cerevisiae deletion strains, locus YKR091W, strain srl3, stronger effect = lower value",0.073 (active)
same,normalized growth,"S. cerevisiae deletion strains, locus YLL001W, strain dnm1, stronger effect = lower value",0.0784 (active)
same,normalized growth,"S. cerevisiae deletion strains, locus YLL026W, stronger effect = lower value",0.0619 (active)
same,normalized growth,"S. cerevisiae deletion strains, locus YLL041C, strain sdh2, stronger effect = lower value",0.0714 (active)
same,normalized growth,"S. cerevisiae deletion strains, locus YLR027C, strain aat2, stronger effect = lower value",0.0651 (active)
same,normalized growth,"S. cerevisiae deletion strains, locus YLR039C, strain RIC1, stronger effect = lower value",0.105 (active)
same,normalized growth,"S. cerevisiae deletion strains, locus YLR058C, strain SHM2, stronger effect = lower value",0.0587 (active)
same,normalized growth,"S. cerevisiae deletion strains, locus YLR102C, strain apc9, stronger effect = lower value",0.0738 (active)
same,normalized growth,"S. cerevisiae deletion strains, locus YLR113W, strain HOG1, stronger effect = lower value",0.941 (inactive)
same,normalized growth,"S. cerevisiae deletion strains, locus YLR221C, strain rsa3, stronger effect = lower value",0.0717 (active)
same,normalized growth,"S. cerevisiae deletion strains, locus YLR258W, strain gsy2, stronger effect = lower value",0.0705 (active)
same,normalized growth,"S. cerevisiae deletion strains, locus YLR262C, strain YPT6 (second series), stronger effect = lower value",0.0947 (active)
same,normalized growth,"S. cerevisiae deletion strains, locus YLR262C, strain YPT6, stronger effect = lower value",0.129 (active)
same,normalized growth,"S. cerevisiae deletion strains, locus YLR268W, strain sec22, stronger effect = lower value",0.0809 (active)
same,normalized growth,"S. cerevisiae deletion strains, locus YLR320W, strain mms22, stronger effect = lower value",0.0931 (active)
same,normalized growth,"S. cerevisiae deletion strains, locus YLR330W, strain CHS5, stronger effect = lower value",0.0585 (active)
same,normalized growth,"S. cerevisiae deletion strains, locus YLR342W, strain FKS1 (second series), stronger effect = lower value",0.0849 (active)
same,normalized growth,"S. cerevisiae deletion strains, locus YLR342W, strain FKS1, stronger effect = lower value",0.0733 (active)
same,normalized growth,"S. cerevisiae deletion strains, locus YLR357W, strain rsc2, stronger effect = lower value",0.148 (active)
same,normalized growth,"S. cerevisiae deletion strains, locus YLR370C, strain arc18, stronger effect = lower value",0.0604 (active)
same,normalized growth,"S. cerevisiae deletion strains, locus YLR371W, strain rom2, stronger effect = lower value",0.0675 (active)
same,normalized growth,"S. cerevisiae deletion strains, locus YLR384C, strain iki3, stronger effect = lower value",0.0666 (active)
same,normalized growth,"S. cerevisiae deletion strains, locus YLR418C, strain cdc73, stronger effect = lower value",0.125 (active)
same,normalized growth,"S. cerevisiae deletion strains, locus YML016C, strain PPZ1, stronger effect = lower value",0.0583 (active)
same,normalized growth,"S. cerevisiae deletion strains, locus YML032C, strain rad52, stronger effect = lower value",0.0831 (active)
same,normalized growth,"S. cerevisiae deletion strains, locus YML120C, strain ndi1, stronger effect = lower value",0.0683 (active)
same,normalized growth,"S. cerevisiae deletion strains, locus YML124C, strain tub3, stronger effect = lower value",0.0843 (active)
same,normalized growth,"S. cerevisiae deletion strains, locus YMR058W, strain fet3, stronger effect = lower value",0.0611 (active)
same,normalized growth,"S. cerevisiae deletion strains, locus YMR078C, strain ctf18, stronger effect = lower value",0.239 (active)
same,normalized growth,"S. cerevisiae deletion strains, locus YMR125W, strain sto1, stronger effect = lower value",0.0897 (active)
same,normalized growth,"S. cerevisiae deletion strains, locus YMR129W, stronger effect = lower value",0.061 (active)
same,normalized growth,"S. cerevisiae deletion strains, locus YMR205C, strain PFK2, stronger effect = lower value",0.199 (active)
same,normalized growth,"S. cerevisiae deletion strains, locus YMR223W, strain ubp8, stronger effect = lower value",0.0945 (active)
same,normalized growth,"S. cerevisiae deletion strains, locus YMR231W, strain pep5, stronger effect = lower value",0.0666 (active)
same,normalized growth,"S. cerevisiae deletion strains, locus YMR263W, strain SAP30, stronger effect = lower value",0.122 (active) and 1 (inactive)
same,normalized growth,"S. cerevisiae deletion strains, locus YMR307W, strain GAS1, stronger effect = lower value",0.122 (active) and 0.848 (active)
same,normalized growth,"S. cerevisiae deletion strains, locus YNL067W, strain RPL9B, stronger effect = lower value",0.0685 (active)
same,normalized growth,"S. cerevisiae deletion strains, locus YNL071W, strain lat1, stronger effect = lower value",0.0775 (active)
same,normalized growth,"S. cerevisiae deletion strains, locus YNL128W, strain TEP1, stronger effect = lower value",0.0773 (active)
same,normalized growth,"S. cerevisiae deletion strains, locus YNL153C, strain GIM3, stronger effect = lower value",0.0603 (active) and 0.583 (active)
same,normalized growth,"S. cerevisiae deletion strains, locus YNL175C, strain NOP13, stronger effect = lower value",1.15 [resistant] (active)
same,normalized growth,"S. cerevisiae deletion strains, locus YNL183C, strain NPR1, stronger effect = lower value",0.91 (inactive)
same,normalized growth,"S. cerevisiae deletion strains, locus YNL197C, strain WHI3, stronger effect = lower value",1.08 (inactive)
same,normalized growth,"S. cerevisiae deletion strains, locus YNL209W, strain ssb2, stronger effect = lower value",0.0693 (active)
same,normalized growth,"S. cerevisiae deletion strains, locus YNL224C, strain SQS1, stronger effect = lower value",1.11 [resistant] (active)
same,normalized growth,"S. cerevisiae deletion strains, locus YNL233W, strain BNI4, stronger effect = lower value",0.0609 (active)
same,normalized growth,"S. cerevisiae deletion strains, locus YNL248C, strain rpa49, stronger effect = lower value",0.102 (active)
same,normalized growth,"S. cerevisiae deletion strains, locus YNL250W, strain rad50, stronger effect = lower value",0.968 (inactive)
same,normalized growth,"S. cerevisiae deletion strains, locus YNL271C, strain bni1, stronger effect = lower value",0.982 (inactive)
same,normalized growth,"S. cerevisiae deletion strains, locus YNL298W, strain CLA4, stronger effect = lower value",0.938 (inactive)
same,normalized growth,"S. cerevisiae deletion strains, locus YNL307C, strain MCK1, stronger effect = lower value",0.0726 (active)
same,normalized growth,"S. cerevisiae deletion strains, locus YNL322C, strain KRE1 (second series), stronger effect = lower value",0.978 (inactive)
same,normalized growth,"S. cerevisiae deletion strains, locus YNL322C, strain KRE1, stronger effect = lower value",0.0571 (active)
same,normalized growth,"S. cerevisiae deletion strains, locus YNR049C, strain mso1, stronger effect = lower value",0.0676 (active)
same,normalized growth,"S. cerevisiae deletion strains, locus YNR052C, strain pop2, stronger effect = lower value",0.0713 (active)
same,normalized growth,"S. cerevisiae deletion strains, locus YOL006C, strain TOP1, stronger effect = lower value",0.119 (active)
same,normalized growth,"S. cerevisiae deletion strains, locus YOL012C, strain htz1",0.176 (active)
same,normalized growth,"S. cerevisiae deletion strains, locus YOL147C, strain pex11, stronger effect = lower value",0.0736 (active)
same,normalized growth,"S. cerevisiae deletion strains, locus YOR001W, strain rrp6, stronger effect = lower value",0.0923 (active)
same,normalized growth,"S. cerevisiae deletion strains, locus YOR061W, strain CKA2, stronger effect = lower value",0.0554 (active)
same,normalized growth,"S. cerevisiae deletion strains, locus YOR069W, strain VPS5, stronger effect = lower value",0.112 (active)
same,normalized growth,"S. cerevisiae deletion strains, locus YOR070C, strain gyp1, stronger effect = lower value",0.0657 (active)
same,normalized growth,"S. cerevisiae deletion strains, locus YOR080W, strain dia2, stronger effect = lower value",0.0771 (active)
same,normalized growth,"S. cerevisiae deletion strains, locus YOR083W, strain WHI5 (second series), stronger effect = lower value",0.748 (active)
same,normalized growth,"S. cerevisiae deletion strains, locus YOR083W, strain WHI5, stronger effect = lower value",0.0778 (active)
same,normalized growth,"S. cerevisiae deletion strains, locus YOR106W, strain vam3, stronger effect = lower value",0.0723 (active)
same,normalized growth,"S. cerevisiae deletion strains, locus YOR136W, strain idh2, stronger effect = lower value",0.0795 (active)
same,normalized growth,"S. cerevisiae deletion strains, locus YOR144C, strain elg1, stronger effect = lower value",0.0731 (active)
same,normalized growth,"S. cerevisiae deletion strains, locus YOR184W, strain ser1, stronger effect = lower value",0.0849 (active)
same,normalized growth,"S. cerevisiae deletion strains, locus YOR231W, strain MKK1, stronger effect = lower value",0.939 (inactive)
same,normalized growth,"S. cerevisiae deletion strains, locus YOR265W, strain rbl2, stronger effect = lower value",0.0652 (active)
same,normalized growth,"S. cerevisiae deletion strains, locus YOR270C, strain vph1, stronger effect = lower value",0.136 (active)
same,normalized growth,"S. cerevisiae deletion strains, locus YOR290C, strain snf2, stronger effect = lower value",0.0834 (active)
same,normalized growth,"S. cerevisiae deletion strains, locus YOR316C, strain cot1, stronger effect = lower value",0.0693 (active)
same,normalized growth,"S. cerevisiae deletion strains, locus YPL051W, strain arl3, stronger effect = lower value",0.12 (active)
same,normalized growth,"S. cerevisiae deletion strains, locus YPL055C, strain LGE1, stronger effect = lower value",0.072 (active) and 0.65 (active)
same,normalized growth,"S. cerevisiae deletion strains, locus YPL078C, strain atp4, stronger effect = lower value",0.161 (active)
same,normalized growth,"S. cerevisiae deletion strains, locus YPL106C, strain sse1, stronger effect = lower value",0.104 (active)
same,normalized growth,"S. cerevisiae deletion strains, locus YPL240C, strain hsp82, stronger effect = lower value",0.0671 (active)
same,normalized growth,"S. cerevisiae deletion strains, locus YPL241C, strain CIN2, stronger effect = lower value",0.0575 (active)
same,normalized growth,"S. cerevisiae deletion strains, locus YPL256C, strain CLN2, stronger effect = lower value",0.914 (inactive)
same,normalized growth,"S. cerevisiae deletion strains, locus YPR119W, strain clb2, stronger effect = lower value",0.079 (active)
same,normalized growth,"S. cerevisiae deletion strains, locus YPR141C, strain kar3, stronger effect = lower value",0.98 (inactive)
same,normalized growth,"S. cerevisiae deletion strains, locus YPR163C, strain tif3, stronger effect = lower value",0.0727 (active)
same,normalized growth,"S. cerevisiae deletion strains, locus YPR167C, strain met16, stronger effect = lower value",0.0761 (active)
same,normalized growth,"S. cerevisiae deletion strains, strain wtn01, stronger effect = lower value",0.073 (active)
same,normalized growth,"S. cerevisiae strains, strain wild type, stronger effect = lower value",0.0552 (active)
